Results on 73 compounds are retold here after the antibiotic and cytotoxicity screens of Wong et al. (2023).

The whole screen tested about 39,000 compounds, of which about 1,500 (3.8%) were called active. Many of the other results were omitted from the sample, so actives are more common in it than they were.

The assay relates to HSkMC (human skeletal muscle cells). As to the kind of experiment: cytotoxicity call (relative viability < 0.9). The note with it: 10 µM.
On to `C[C@H]1CN([C@@H](C)CO)C(=O)c2cccc(NC(=O)Nc3ccccc3)c2O[C@H]1CN(C)C(=O)Nc1cccc2ccccc12`, for which the cytotoxicity call is “inactive”. For the compound `C[C@@H]1CCCCO[C@H](CN(C)S(=O)(=O)c2ccc(Cl)cc2)[C@@H](C)CN([C@H](C)CO)C(=O)c2cc(NC(=O)Nc3ccc(C(F)(F)F)cc3)ccc2O1`, the cytotoxicity call is “active”. As for `C[C@@H]1CN([C@@H](C)CO)C(=O)c2cc(N(C)C)ccc2O[C@@H](C)CCCCO[C@@H]1CN(C)C(=O)CCCN(C)C`, the entry is “inactive”. Regarding `CC1(C)CNCC(=O)NC1`, the cytotoxicity call was “inactive”.

Take `C[C@H](CO)N1C[C@H](C)[C@@H](CN(C)Cc2ccc(Cl)c(Cl)c2)OCCCC[C@H](C)Oc2ccc(NC(=O)Nc3ccc4c(c3)OCO4)cc2C1=O`: the cytotoxicity call was “active”.

As for `O=C(CCC(=O)N1CCOCC1)Nc1c(F)c(F)nc(N2CCOCC2)c1F`, the cytotoxicity call was “inactive”.

On to `CC(C)NC(=O)N(C)C[C@@H]1Oc2ccc(NC(=O)CCCN(C)C)cc2CC(=O)N([C@H](C)CO)C[C@@H]1C`, for which the cytotoxicity call is “inactive”. For the compound `C[C@H](CO)N1C[C@H](C)[C@H](CN(C)Cc2ccc3c(c2)OCO3)OCCCC[C@H](C)Oc2ccc(NC(=O)Nc3ccc(C(F)(F)F)cc3)cc2C1=O`, the cytotoxicity call is “active”. As to `COc1ccc(NC(=O)Nc2ccc3c(c2)C(=O)N([C@@H](C)CO)C[C@H](C)[C@@H](CN(C)Cc2ccc(-c4ccccc4)cc2)O3)cc1`, the cytotoxicity call is “active”. Take `C[C@@H]1CN([C@@H](C)CO)C(=O)c2cc(N(C)C)ccc2O[C@@H](C)CCCCO[C@@H]1CN(C)C(=O)Nc1cccc2ccccc12`: the cytotoxicity call was “inactive”. As for `C[C@H](CO)N1C[C@H](C)[C@@H](CN(C)C(=O)c2cnccn2)Oc2ncc(C#CCC3CCCC3)cc2C1=O`, the cytotoxicity call was “inactive”.

For `C[C@@H]1CN([C@H](C)CO)C(=O)c2cc(NS(=O)(=O)c3ccccc3)ccc2O[C@H]1CN(C)Cc1ccc(-c2ccccc2)cc1`, the cytotoxicity call was “inactive”. In the case of `C[C@@H]1CCCCO[C@@H](CN(C)Cc2ccc(C(F)(F)F)cc2)[C@@H](C)CN([C@@H](C)CO)C(=O)c2cc(NC(=O)Cc3ccccc3)ccc2O1`, the cytotoxicity call was “inactive”. For `CC(C)NC(=O)Nc1ccc2c(c1)C(=O)N([C@H](C)CO)C[C@H](C)[C@H](CN(C)C(=O)Nc1cccc3ccccc13)OCCCC[C@H](C)O2`, the cytotoxicity call was “inactive”. With `CO[C@H]1/C=C\O[C@@]2(C)Oc3c(C)c(O)c4c(O)c(c(/C=N/N=C/N5CCCCC5)c(O)c4c3C2=O)NC(=O)/C(C)=C\C=C/[C@H](C)[C@H](O)[C@@H](C)[C@@H](O)[C@@H](C)[C@H](OC(C)=O)[C@@H]1C`, the cytotoxicity call was “active”. Turning to `C[C@H]1CCCCO[C@H](CN(C)CC2CCCCC2)[C@@H](C)CN([C@@H](C)CO)C(=O)c2cc(NC(=O)Nc3ccccc3)ccc2O1`, the cytotoxicity call was “inactive”. As to `C[C@@H]1CN([C@H](C)CO)S(=O)(=O)c2ccc(C#CCN(C)C)cc2O[C@@H]1CN(C)S(C)(=O)=O`, the cytotoxicity call is “inactive”. Consider `C[C@@H]1CN([C@@H](C)CO)C(=O)c2cc(NC(=O)Nc3ccccc3)ccc2O[C@@H](C)CCCCO[C@H]1CN(C)C(=O)Nc1cccc2ccccc12`, for which the cytotoxicity call was “inactive”. For `Cc1noc(C)c1NC(=O)Nc1cccc2c1O[C@@H](CN(C)C(=O)NC(C)C)[C@@H](C)CN([C@H](C)CO)C2=O`, the cytotoxicity call is “inactive”. As for `C[C@@H]1CN([C@H](C)CO)C(=O)c2cc(NC(=O)Cc3cn(C)c4ccccc34)ccc2O[C@@H]1CN(C)Cc1ccc(C(=O)Nc2ccccc2N)cc1`, the entry is “inactive”; as for `Cc1ccc(S(=O)(=O)Nc2ccc3c(c2)C(=O)N([C@H](C)CO)C[C@@H](C)[C@H](CN(C)Cc2ccc(C(F)(F)F)cc2)OCCCC[C@H](C)O3)cc1`, “active”.

For the compound `C[C@H]1CN([C@@H](C)CO)C(=O)c2cc(NC(=O)Nc3ccc(F)cc3)ccc2O[C@@H]1CN(C)Cc1ccc(Cl)c(Cl)c1`, the cytotoxicity call is “inactive”. `c1csc(CNc2ccc(NCc3cccs3)cc2)c1`: the cytotoxicity call is “inactive”. On to `O=C(O)[C@H]1C[C@H]2C(=O)NCC(=O)N2[C@H]1c1ccc(O)cc1`, for which the cytotoxicity call is “inactive”.

As for `C[C@H]1CN([C@@H](C)CO)C(=O)c2cc(NC(=O)Nc3ccc(C(F)(F)F)cc3)ccc2O[C@H]1CN(C)C(=O)Nc1ccc(F)cc1`, the cytotoxicity call was “inactive”. In the case of `C[C@@H]1CN([C@@H](C)CO)C(=O)Cc2cc(NC(=O)CCN3CCOCC3)ccc2O[C@H]1CN(C)Cc1ccccc1`, the cytotoxicity call is “inactive”. As for `C[C@H]1CN([C@@H](C)CO)C(=O)c2cc(NC(=O)Nc3ccc4c(c3)OCO4)ccc2O[C@@H]1CN(C)C(=O)Nc1cccc2ccccc12`, the entry is “inactive”. As for `C[C@@H]1CN([C@H](C)CO)C(=O)c2cc(NC(=O)Nc3ccc4c(c3)OCO4)ccc2O[C@H]1CN(C)C(=O)Nc1cccc2ccccc12`, the cytotoxicity call is “inactive”. On to `C[C@H](CO)N1C[C@H](C)[C@H](CN(C)S(=O)(=O)c2ccc(Cl)cc2)OCCCC[C@H](C)Oc2ccc(NC(=O)c3ccncc3)cc2C1=O`, for which the cytotoxicity call was “inactive”. As to `C[C@@H]1CN([C@@H](C)CO)C(=O)c2cc(NC(=O)Nc3ccc4c(c3)OCO4)ccc2O[C@@H](C)CCCCO[C@H]1CN(C)C(=O)c1ccccc1`, the cytotoxicity call was “inactive”.

Consider `COCCOC(=O)C1=C(C)NC(C)=C(C(=O)OCC=Cc2ccccc2)C1c1cccc([N+](=O)[O-])c1` (stereo not drawn), for which the cytotoxicity call was “inactive”. With `C[C@H]1CN([C@@H](C)CO)C(=O)Cc2cc(NS(=O)(=O)c3ccccc3)ccc2O[C@@H]1CN(C)Cc1ccc(-c2ccccc2)cc1`, the cytotoxicity call is “active”. As to `C=CCC[C@H](Cc1ccc(F)cc1)C(=O)O[C@H](CNC(=O)[C@@H](CC=C)CC(=O)N[C@H](CO)Cc1ccccc1)c1ccccc1`, the cytotoxicity call is “active”. As to `C[C@H]1CCCCO[C@@H](CN(C)Cc2ccc(C(F)(F)F)cc2)[C@@H](C)CN([C@@H](C)CO)C(=O)c2cc(NC(=O)NC3CCCCC3)ccc2O1`, the cytotoxicity call is “active”.

As to `C[C@H](CO)N1C[C@H](C)[C@@H](CN(C)Cc2ccc3c(c2)OCO3)Oc2ccc(NC(=O)Nc3ccc(C(F)(F)F)cc3)cc2CC1=O`, the cytotoxicity call was “active”. Take `C[C@@H]1CN([C@H](C)CO)C(=O)c2cc(NC(=O)Nc3cccc4ccccc34)ccc2O[C@@H](C)CCCCO[C@@H]1CN(C)Cc1ccccc1`: the cytotoxicity call is “inactive”. In the case of `COc1cc(N2CCC(N3CCN(C)CC3)CC2)ccc1Nc1ncc(Cl)c(Nc2ccccc2S(=O)(=O)C(C)C)n1`, the cytotoxicity call was “active”. As for `COCC(=O)Nc1ccc2c(c1)OC[C@@H](C)N(C(=O)c1ccccc1F)C[C@H](C)[C@@H](OC)CN(C)C2=O`, the entry is “inactive”. With `Cc1ccc(S(=O)(=O)N(C)C[C@@H]2Oc3ccc(NC(=O)Nc4ccc(C(F)(F)F)cc4)cc3CC(=O)N([C@@H](C)CO)C[C@@H]2C)cc1`, the cytotoxicity call is “active”.

For the compound `COc1cc(C(=O)OCCN2CCN(CCOC(=O)c3cc(OC)c(OC)c(OC)c3)CC2)cc(OC)c1OC`, the cytotoxicity call is “inactive”.

As to `C[C@H]1CN([C@@H](C)CO)S(=O)(=O)c2ccc(C#Cc3ccccc3F)cc2O[C@H]1CN(C)C(=O)c1ccc2c(c1)OCO2`, the cytotoxicity call is “inactive”. As to `C[C@@H]1CN([C@@H](C)CO)C(=O)c2cc(C#CCN(C)C)cnc2O[C@H]1CN(C)S(C)(=O)=O`, the cytotoxicity call was “inactive”. Take `COc1ccc(CCN(C)CCCOc2ccc(S(=O)(=O)c3[nH]c4ccccc4c3C(C)C)cc2)cc1OC`: the cytotoxicity call was “active”. Turning to `Cc1nn(C[C@@H](O)Cn2cnc3c2c(=O)n(C)c(=O)n3C)c(C)c1Br`, the cytotoxicity call is “inactive”. For `C[C@@H]1CCCCO[C@H](CN(C)C(=O)C2CCCCC2)[C@@H](C)CN([C@H](C)CO)C(=O)c2cc(NC(=O)Cc3ccccc3)ccc2O1`, the cytotoxicity call was “inactive”. As to `COc1ccc2c3c([nH]c2c1)[C@H](CO)N(CC1CCCCC1)C[C@]13CN(C1)C(=O)Nc1cccc(c1)F`, the cytotoxicity call is “inactive”. As for `COc1ccc(NC(=O)Nc2ccc3c(c2)C(=O)N([C@H](C)CO)C[C@@H](C)[C@H](CN(C)Cc2ccc(Cl)c(Cl)c2)OCCCC[C@H](C)O3)cc1`, the entry is “active”.

For `C[C@@H](NC(=O)N(C)C[C@H]1OCc2ccccc2-c2c(n(C)c3ccccc23)C(=O)N([C@@H](C)CO)C[C@@H]1C)c1ccccc1`, the cytotoxicity call was “inactive”. For the compound `Nc1ncn([C@@H]2O[C@H](CO)[C@@H](O)[C@H]2O)c(=O)n1`, the cytotoxicity call was “active”. The same measure for `O=C(O)CNC(=O)[C@H]1COc2ccccc2O1`: “inactive”; for `C[C@@H]1CN([C@@H](C)CO)C(=O)Cc2cc(NC(=O)CCCCCC(=O)Nc3ccccc3N)ccc2O[C@@H]1CN(C)Cc1ccc(-c2ccccc2)cc1`: “inactive”; for `C[C@@H]1CN([C@H](C)CO)C(=O)c2cccc(NC(=O)Nc3ccc4c(c3)OCO4)c2O[C@H]1CN(C)Cc1ccc(-c2ccccc2)cc1`: “inactive”. The same measure for `Cc1ccc(S(=O)(=O)Nc2ccc3c(c2)CC(=O)N([C@@H](C)CO)C[C@@H](C)[C@H](CN(C)Cc2ccc(Cl)c(Cl)c2)O3)cc1`: “inactive”; for `C[C@H]1CN([C@@H](C)CO)C(=O)Cc2cc(NC(=O)C3CCCCC3)ccc2O[C@H]1CN(C)C(=O)Nc1ccc(C(F)(F)F)cc1`: “inactive”; for `C[C@@H]1CN([C@H](C)CO)C(=O)Cc2cc(NC(=O)Nc3ccc(F)cc3)ccc2O[C@@H]1CN(C)Cc1ccc(-c2ccccc2)cc1`: “inactive”.

For `C[C@@H]1CN([C@H](C)CO)C(=O)c2cc(NC(=O)C3CCCCC3)ccc2O[C@H]1CN(C)Cc1ccc(Cl)c(Cl)c1`, the cytotoxicity call was “inactive”. In the case of `C[C@H](CO)N1C[C@H](C)[C@H](CN(C)C(=O)Nc2ccc3c(c2)OCO3)OCCCC[C@H](C)Oc2ccc(NS(=O)(=O)c3ccccc3)cc2C1=O`, the cytotoxicity call was “inactive”. Consider `C[C@@H]1CCCCO[C@@H](CN(C)C(=O)Nc2cccc3ccccc23)[C@@H](C)CN([C@@H](C)CO)C(=O)c2cc(NS(=O)(=O)c3ccc(Cl)cc3)ccc2O1`, for which the cytotoxicity call is “inactive”. The same measure for `C[C@H]1CN([C@@H](C)CO)C(=O)Cc2cc(NC(=O)Nc3cccc(C(F)(F)F)c3)ccc2O[C@H]1CN(C)S(=O)(=O)c1ccc(Cl)cc1`: “active”; for `C[C@@H]1CN([C@@H](C)CO)C(=O)Cc2cc(NS(=O)(=O)c3ccccc3)ccc2O[C@@H]1CN(C)CC1CC1`: “inactive”.

Turning to `Cc1noc(C)c1NC(=O)Nc1ccc2c(c1)C(=O)N([C@@H](C)CO)C[C@@H](C)[C@@H](CN(C)CC1CCCCC1)OCCCC[C@H](C)O2`, the cytotoxicity call was “inactive”.

Consider `NS(=O)(=O)c1ccc2c(c1)COC2`, for which the cytotoxicity call was “inactive”.

On to `C[C@H]1CN([C@@H](C)CO)C(=O)c2cc(NC(=O)Nc3ccc4c(c3)OCO4)ccc2O[C@@H]1CN(C)Cc1ccc(C(F)(F)F)cc1`, for which the cytotoxicity call is “inactive”. As for `C=CC[C@H](CC(=O)N(CCO)Cc1ccccc1)C(=O)N[C@H](COC(=O)[C@@H](CC=C)Cc1ccc(F)cc1)Cc1c[nH]c2ccccc12`, the entry is “inactive”; as for `CC(C)Cc1ccc([C@@H](C)C(=O)Nc2ccc(Cl)cc2)cc1`, “inactive”; as for `COc1ccc2c3c(n(c2c1)C)[C@@H](CO)N(C[C@]13CN(C1)S(=O)(=O)c1cn(cn1)C)C(=O)Nc1ccc(cc1)F`, “inactive”. For `C[C@H](CO)N1C[C@H](C)[C@H](CN(C)C(=O)Nc2cccc3ccccc23)OCCCC[C@H](C)Oc2ccc(NS(C)(=O)=O)cc2C1=O`, the cytotoxicity call was “inactive”. Turning to `CC(C)C#Cc1ccc2c(c1)O[C@H](CN(C)C(=O)Cc1ccccn1)[C@H](C)CN([C@H](C)CO)S2(=O)=O`, the cytotoxicity call is “inactive”. As to `CCN1C(=O)CS/C1=N\N1CCOCC1`, the cytotoxicity call is “inactive”. As to `COc1ccc(NC(=O)Nc2cccc3c2O[C@@H](CN(C)Cc2ccc(Oc4ccccc4)cc2)[C@@H](C)CN([C@H](C)CO)C3=O)cc1`, the cytotoxicity call was “active”.

In the case of `Cc1ccc(S(=O)(=O)N(C)C[C@@H]2Oc3c(NC(=O)Nc4ccc(C(F)(F)F)cc4)cccc3C(=O)N([C@H](C)CO)C[C@H]2C)cc1`, the cytotoxicity call was “inactive”.

Take `Cc1ccc(S(=O)(=O)N(C)C[C@@H]2OCCCC[C@@H](C)Oc3ccc(NC(=O)Nc4ccc(F)cc4)cc3C(=O)N([C@@H](C)CO)C[C@H]2C)cc1`: the cytotoxicity call was “inactive”.

As to `C[C@@H]1CN([C@H](C)CO)C(=O)Cc2cc(NC(=O)Nc3ccccc3)ccc2O[C@H]1CN(C)S(C)(=O)=O`, the cytotoxicity call was “inactive”.
